Measured values from PubChem BioAssay (EPA / NIEHS).
Values joined by “and” are separate entries in the source; they are usually repeats but may differ in a detail not shown here. Equal entries are not always repeated. Inconclusive results are not listed. Active and inactive are the calls of the source. The calls were made as follows, unless noted: active = hit-call score of the fitted dose curve at least 0.9, where 1 is the maximum; inactive = score below 0.9.

Experiments:
[1] = BSK_SAg_SRB: Viability Assessment in the BioMAP Diversity Plus: SAg Assay (AID 2283096); details: primary human HUVEC with PBMC;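 also: cells read one day after compound addition; hits may be either gain or loss of signal compared with DMSO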
Outline: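 Human umbilical vein endothelial cells co-cultured with PBMC, read 24 h after compound dosing. Total protein measured by sulforhodamine B staining (0.1% SRB after 10% TCA fixation, absorbance 560 nm); bidirectional fit versus DMSO baseline.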

[2] = BSK_BT_PBMCCytotoxicity: PBMC Cytotoxicity Assessment in the BioMAP Diversity Plus: BT Assay (AID 2284225); details: primary human B cells with PBMC;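 also: PBMC viability measured by Alamar Blue dye reduction fluorescence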
Outline: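 PBMC (75,000/well) pretreated with compound 1 h, then activated with SEB and TSST-1 (20 ng/mL each final), incubated 90 h; Alamar Blue added 6 h, fluorescence read at 546/580 nm. Fitted relative to DMSO.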

[3] = read-out: Secreted IgG (sIgG), gene 3500; assay: BSK_BT_sIgG: BioMAP Diversity Plus: BT Assay for Secreted IgG (sIgG) Biomarker Activity (AID 2284226); details: primary human B cells with PBMC
Outline: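 Human B cell plus PBMC co-culture; secreted IgG measured by ELISA 24 h after chemical dosing. Response fitted in positive direction relative to DMSO baseline.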

[4] = BSK_BT_Bcell_Proliferation: Viability Assessment in the BioMAP Diversity Plus: BT Assay for B cell Proliferation (AID 2284227); details: primary human B cells with PBMC
Outline: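 SRB-based protein staining (0.1% SRB after 10% TCA fixation, 560 nm) quantifies proliferation in human B cells co-cultured with PBMC, 72 h post-dosing, with signal gain scored relative to DMSO negative control.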

[5] = read-out: Interleukin 6 (IL6), IL6 (gene 3569); assay: BSK_BT_xIL6: BioMAP Diversity Plus: BT Assay for Interleukin 6 (IL6) Biomarker Activity (AID 2284228); details: primary human B cells with PBMC
Outline: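 Human B cell/PBMC co-culture; secreted IL-6 quantified by Luminex xMAP 24 h after chemical dosing, fitted relative to DMSO. Parallel PBMC viability by Alamar Blue after 1 h pretreatment, 20 ng/mL SEB and TSST-1, 90 h incubation.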

[6] = read-out: Tumor necrosis factor (Homo sapiens) (UniProt P01375); assay: BSK_BT_xTNFa: BioMAP Diversity Plus: BT Assay for Tumor necrosis factor alpha (TNF-alpha) Biomarker Activity (AID 2284230); details: primary human B cells with PBMC
Outline: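 Compounds were added to a B cell plus PBMC co-culture, and after 24 h secreted TNF-alpha was quantified with Luminex xMAP technology, with responses fitted upward from the DMSO control.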

[7] = read-out: Vascular cell adhesion molecule 1 (VCAM1), VCAM1 (gene 7412); assay: BSK_MyoF_VCAM1: BioMAP Diversity Plus: MyoF Assay for Vascular cell adhesion molecule 1 (VCAM1) Biomarker Activity (AID 2284231); details: primary human lung fibroblasts
Outline: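 Primary human lung fibroblasts (BioMAP MyoF system) dosed with chemical, VCAM-1 measured by ELISA 24 hours later. Fitted in the positive direction against DMSO; parallel SRB staining assessed cytotoxicity.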

[8] = read-out: Collagen I, COL1A1 (gene 1277); assay: BSK_MyoF_CollagenI: BioMAP Diversity Plus: MyoF Assay for Collagen I Biomarker Activity (AID 2284238); details: primary human lung fibroblasts
Outline: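 Primary human lung fibroblasts (MyoF system) treated 24 h; Collagen I quantified by ELISA and fitted in positive direction against DMSO. Parallel SRB total-protein staining assessed overt cytotoxicity.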

[9] = read-out: Actin alpha 1 (ACTA1), ACTA1 (gene 58); assay: BSK_MyoF_ACTA1: BioMAP Diversity Plus: MyoF Assay for Actin alpha 1 (ACTA1) Biomarker Activity (AID 2284244); details: primary human lung fibroblasts
Outline: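 Human lung fibroblast (MyoF system) cultures dosed with test chemical; alpha-SMA measured by ELISA 24 h after dosing, normalized to DMSO control. Cytotoxicity tracked in parallel cultures by SRB total-protein staining.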

[10] = read-out: Basic fibroblast growth factor (bFGF), FGF2 (gene 2247); assay: BSK_MyoF_bFGF: BioMAP Diversity Plus: MyoF Assay for Basic fibroblast growth factor (bFGF) Biomarker Activity (AID 2284246); details: primary human lung fibroblasts
Outline: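 Human lung fibroblast cultures were dosed and measured 24 h later in 96-well format. bFGF biomarker levels quantified by ELISA, with activity fitted in the positive direction against DMSO.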

[11] = read-out: Collagen IV, COL4A1 (gene 1282); assay: BSK_MyoF_CollagenIV: BioMAP Diversity Plus: MyoF Assay for Collagen IV Biomarker Activity (AID 2284247); details: primary human lung fibroblasts
Outline: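 Primary human lung fibroblasts (MyoF system) dosed 24 h; Collagen IV measured by ELISA. Activity fitted in positive direction against DMSO; cytotoxicity tracked by SRB total-protein staining in parallel cultures.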

[12] = read-out: Interleukin-8 (IL8), CXCL8 (gene 3576); assay: BSK_MyoF_IL8: BioMAP Diversity Plus: MyoF Assay for Interleukin-8 (IL8) Biomarker Activity (AID 2284261); details: primary human lung fibroblasts
Outline: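 Human lung fibroblast (MyoF system) cultures dosed for 24 h, then IL-8 measured by ELISA. Response taken relative to DMSO; parallel SRB total-protein staining for cytotoxicity.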

[13] = read-out: Decorin, DCN (gene 1634); assay: BSK_MyoF_Decorin: BioMAP Diversity Plus: MyoF Assay for Decorin Biomarker Activity (AID 2284265); details: primary human lung fibroblasts
Outline: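 Human lung fibroblast cultures were dosed for 24 h, and decorin was then measured by ELISA. Parallel cultures were stained with sulforhodamine B for total protein as a cytotoxicity check. Gain of signal was fitted relative to DMSO.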

[14] = BSK_MyoF_SRB: Viability Assessment in the BioMAP Diversity Plus: MyoF Assay (AID 2284267); details: primary human lung fibroblasts;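 also: total protein by SRB absorbance in parallel cultures as cytotoxicity measure; cells assessed 24 h after compound addition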
Outline: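 Human lung fibroblasts, 24 h after chemical dosing; total protein measured by 0.1% sulforhodamine B staining after 10% TCA fixation, read at 560 nm, fitted relative to DMSO baseline.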

[15] = read-out: TIMP metallopeptidase inhibitor 1 (TIMP1), TIMP1 (gene 7076); assay: BSK_MyoF_TIMP1: BioMAP Diversity Plus: MyoF Assay for TIMP metallopeptidase inhibitor 1 (TIMP1) Biomarker Activity (AID 2284269); details: primary human lung fibroblasts
Outline: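 Fibroblasts from human lung are dosed with chemical, cultured 24 h, and assayed for TIMP-1 by ELISA. Increases over the DMSO baseline are scored, with SRB total-protein staining run in parallel for cytotoxicity.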

[16] = target: Retinoic acid receptor RXR-alpha (Homo sapiens) (UniProt P19793); assay: OT_NURR1_NURR1RXRa_0480: Odyssey Thera (OT) 8-hour HEK293T Protein Complementation Assay for Nurr1/retinoid X receptor (RXR) (AID 2283385; active = hit-call score of the fitted dose curve at least 0.9, where 1 is the maximum)
Outline: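 HEK293T cells expressing Nurr1 and RXRα fused to reporter fragments (protein-fragment complementation); fluorescence measured 8 h after dosing. Gain of signal fitted relative to DMSO.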

[17] = target: Cytochrome P450 2C18 (Homo sapiens) (UniProt P33260); assay: NVS_ADME_hCYP2C18: NovaScreen (NVS) CYP450-related Enzyme Activity (ADME) Assay for human CYP2C18 (AID 2283103)
Outline: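 Cell-free recombinant human CYP2C18 with fluorogenic substrate; fluorescence intensity read 0.5 h after dosing. Single-point screen at 10 uM in duplicate, then concentration-response up to 20 uM; loss of signal fitted against acetonitrile baseline.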

[18] = target: human Ephrin type-A Receptor 2 (EphA2), EPHA2 (gene 1969) (UniProt P29317); assay: NVS_ENZ_hEphA2: NovaScreen (NVS) Enzymatic Assay for human Ephrin type-A Receptor 2 (EphA2) (AID 2283155; active = hit-call score of the fitted dose curve at least 0.9, where 1 is the maximum)
Outline: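 Cell-free recombinant EphA2 kinase with specific substrate, 1 h, fluorescence with electrophoretic mobility-shift separation of substrate and product. Primary screen at 25 uM in duplicate; hits retested in singleton concentration-response up to 50 uM, referenced to DMSO.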

[19] = target: human Protein Tyrosine Phosphatase Receptor Type C (PTPRC), PTPRC (gene 5788) (UniProt P08575); assay: NVS_ENZ_hPTPRC: NovaScreen (NVS) Enzymatic Assay for human Protein Tyrosine Phosphatase Receptor Type C (PTPRC) (AID 2283212; active = hit-call score of the fitted dose curve at least 0.9, where 1 is the maximum)
Outline: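 Yeast-extracted human PTPRC used in a cell-free colorimetric enzyme activity read-out, 1 h after dosing. Primary screen in duplicate at 25 uM; actives rerun in concentration-response up to 50 uM, DMSO as baseline.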

[20] = target: rat Oxytocin Receptor (OXT), Oxtr (gene 25342) (UniProt P70536); assay: NVS_GPCR_rOXT: NovaScreen (NVS) G Protein-Coupled Receptor Assay for rat Oxytocin Receptor (OXT) (AID 2283330; active = hit-call score of the fitted dose curve at least 0.9, where 1 is the maximum)
Outline: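 Radioligand displacement on rat uterine membranes, 1 h incubation, filter-based scintillation counting. Chemicals were screened in duplicate at 25 uM, and those passing threshold were retested in concentration-response up to 50 uM. Loss of binding was fitted versus DMSO.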

human Protein Tyrosine Phosphatase Receptor Type C (PTPRC), PTPRC (gene 5788), sequence (P08575 whole entry, looked up): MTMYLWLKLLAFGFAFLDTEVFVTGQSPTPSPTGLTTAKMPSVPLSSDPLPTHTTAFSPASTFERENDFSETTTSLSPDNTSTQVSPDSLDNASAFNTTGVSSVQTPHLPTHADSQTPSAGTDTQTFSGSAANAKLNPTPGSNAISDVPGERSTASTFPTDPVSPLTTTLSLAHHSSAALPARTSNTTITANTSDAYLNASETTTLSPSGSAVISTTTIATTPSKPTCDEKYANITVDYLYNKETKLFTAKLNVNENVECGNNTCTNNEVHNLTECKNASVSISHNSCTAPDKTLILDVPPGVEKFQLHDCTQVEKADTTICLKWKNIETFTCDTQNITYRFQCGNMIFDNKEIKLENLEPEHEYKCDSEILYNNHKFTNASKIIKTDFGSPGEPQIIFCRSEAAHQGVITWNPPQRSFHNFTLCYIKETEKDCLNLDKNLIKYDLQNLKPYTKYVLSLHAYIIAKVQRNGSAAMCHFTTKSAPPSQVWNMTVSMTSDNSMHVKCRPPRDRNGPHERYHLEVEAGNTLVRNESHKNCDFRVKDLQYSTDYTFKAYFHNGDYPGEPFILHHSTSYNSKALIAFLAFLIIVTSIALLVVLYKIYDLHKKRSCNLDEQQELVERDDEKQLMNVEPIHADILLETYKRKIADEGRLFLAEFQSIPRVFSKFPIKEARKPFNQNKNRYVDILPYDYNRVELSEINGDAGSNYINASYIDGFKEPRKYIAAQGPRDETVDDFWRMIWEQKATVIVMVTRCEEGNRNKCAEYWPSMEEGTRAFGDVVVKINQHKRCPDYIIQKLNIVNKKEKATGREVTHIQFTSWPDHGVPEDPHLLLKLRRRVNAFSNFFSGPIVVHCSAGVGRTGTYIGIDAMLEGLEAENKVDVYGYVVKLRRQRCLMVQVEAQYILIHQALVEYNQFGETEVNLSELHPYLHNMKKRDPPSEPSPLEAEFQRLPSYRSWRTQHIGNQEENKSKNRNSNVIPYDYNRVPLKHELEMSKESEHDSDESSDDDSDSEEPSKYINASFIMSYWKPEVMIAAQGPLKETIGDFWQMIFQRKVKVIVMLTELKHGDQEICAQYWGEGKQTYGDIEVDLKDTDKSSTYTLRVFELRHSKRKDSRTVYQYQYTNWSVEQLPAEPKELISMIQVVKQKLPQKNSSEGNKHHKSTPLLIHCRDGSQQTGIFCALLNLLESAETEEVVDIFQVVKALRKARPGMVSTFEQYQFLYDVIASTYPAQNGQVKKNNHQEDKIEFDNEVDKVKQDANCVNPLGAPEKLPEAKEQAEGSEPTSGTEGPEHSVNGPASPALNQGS
Cytochrome P450 2C18 (Homo sapiens), sequence (P33260 whole entry, looked up): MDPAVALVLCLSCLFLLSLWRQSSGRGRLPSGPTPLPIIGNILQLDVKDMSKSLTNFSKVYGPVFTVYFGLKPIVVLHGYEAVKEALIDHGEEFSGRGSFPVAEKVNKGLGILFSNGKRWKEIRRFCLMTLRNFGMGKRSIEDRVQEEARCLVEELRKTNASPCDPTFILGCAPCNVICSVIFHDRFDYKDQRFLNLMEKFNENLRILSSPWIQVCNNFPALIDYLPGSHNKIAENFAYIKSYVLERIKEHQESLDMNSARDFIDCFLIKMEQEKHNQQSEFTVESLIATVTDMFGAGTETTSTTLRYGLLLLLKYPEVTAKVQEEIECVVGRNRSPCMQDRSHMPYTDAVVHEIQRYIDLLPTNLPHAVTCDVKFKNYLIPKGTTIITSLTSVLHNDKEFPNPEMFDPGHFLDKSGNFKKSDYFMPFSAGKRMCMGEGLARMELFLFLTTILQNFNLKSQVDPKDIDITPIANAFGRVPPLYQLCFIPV
rat Oxytocin Receptor (OXT), Oxtr (gene 25342), sequence (P70536 whole entry, looked up): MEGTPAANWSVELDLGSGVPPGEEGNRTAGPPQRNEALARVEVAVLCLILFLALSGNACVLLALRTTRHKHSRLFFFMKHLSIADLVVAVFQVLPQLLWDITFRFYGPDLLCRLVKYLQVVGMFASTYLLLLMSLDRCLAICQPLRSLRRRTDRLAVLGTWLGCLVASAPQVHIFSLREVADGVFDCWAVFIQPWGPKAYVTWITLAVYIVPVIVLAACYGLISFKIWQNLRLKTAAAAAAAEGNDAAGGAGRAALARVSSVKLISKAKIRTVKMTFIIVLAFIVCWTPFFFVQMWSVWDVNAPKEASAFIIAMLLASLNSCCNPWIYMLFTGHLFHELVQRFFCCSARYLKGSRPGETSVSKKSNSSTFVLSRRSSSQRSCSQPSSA
Retinoic acid receptor RXR-alpha (Homo sapiens), sequence (P19793 whole entry, looked up, the tested form may be a part): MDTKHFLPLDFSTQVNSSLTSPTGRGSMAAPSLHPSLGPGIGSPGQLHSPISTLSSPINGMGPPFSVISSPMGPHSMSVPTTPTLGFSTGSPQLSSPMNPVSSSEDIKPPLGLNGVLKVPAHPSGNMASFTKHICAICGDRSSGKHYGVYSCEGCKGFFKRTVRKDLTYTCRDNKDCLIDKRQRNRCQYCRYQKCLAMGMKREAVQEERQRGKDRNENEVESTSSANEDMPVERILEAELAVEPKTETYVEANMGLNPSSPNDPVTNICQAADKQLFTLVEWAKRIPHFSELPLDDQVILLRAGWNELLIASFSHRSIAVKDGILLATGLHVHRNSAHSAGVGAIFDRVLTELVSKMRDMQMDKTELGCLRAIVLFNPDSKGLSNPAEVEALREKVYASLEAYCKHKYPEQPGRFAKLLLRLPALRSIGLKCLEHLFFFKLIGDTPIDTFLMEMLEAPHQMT
human Ephrin type-A Receptor 2 (EphA2), EPHA2 (gene 1969), sequence (P29317 whole entry, looked up): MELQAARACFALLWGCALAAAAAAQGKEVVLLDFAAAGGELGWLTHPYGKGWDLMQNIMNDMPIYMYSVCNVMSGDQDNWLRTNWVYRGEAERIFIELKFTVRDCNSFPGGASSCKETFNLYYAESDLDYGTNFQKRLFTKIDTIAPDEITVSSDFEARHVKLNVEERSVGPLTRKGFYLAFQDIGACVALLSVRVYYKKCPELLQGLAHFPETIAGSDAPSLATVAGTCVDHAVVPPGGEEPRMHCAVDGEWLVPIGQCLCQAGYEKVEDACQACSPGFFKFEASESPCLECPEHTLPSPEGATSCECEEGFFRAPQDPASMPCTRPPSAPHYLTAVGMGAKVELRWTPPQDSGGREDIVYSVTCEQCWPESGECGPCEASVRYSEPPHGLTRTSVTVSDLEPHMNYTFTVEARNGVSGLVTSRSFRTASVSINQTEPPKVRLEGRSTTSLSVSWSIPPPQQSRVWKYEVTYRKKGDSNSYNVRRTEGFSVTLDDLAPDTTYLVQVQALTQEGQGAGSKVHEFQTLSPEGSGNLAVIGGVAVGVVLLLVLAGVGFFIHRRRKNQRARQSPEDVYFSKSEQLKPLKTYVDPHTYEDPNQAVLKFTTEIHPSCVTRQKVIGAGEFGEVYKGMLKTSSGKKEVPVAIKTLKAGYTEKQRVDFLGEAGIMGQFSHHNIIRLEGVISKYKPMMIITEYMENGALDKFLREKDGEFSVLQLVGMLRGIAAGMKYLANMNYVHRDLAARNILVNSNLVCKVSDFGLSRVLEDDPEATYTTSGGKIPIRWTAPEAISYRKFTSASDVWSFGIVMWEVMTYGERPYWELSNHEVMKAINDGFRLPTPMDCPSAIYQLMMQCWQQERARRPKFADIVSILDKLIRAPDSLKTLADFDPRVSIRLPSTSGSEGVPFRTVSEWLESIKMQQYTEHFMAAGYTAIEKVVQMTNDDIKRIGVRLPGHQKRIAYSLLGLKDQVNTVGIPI
Tumor necrosis factor (Homo sapiens), sequence (P01375 whole entry, looked up): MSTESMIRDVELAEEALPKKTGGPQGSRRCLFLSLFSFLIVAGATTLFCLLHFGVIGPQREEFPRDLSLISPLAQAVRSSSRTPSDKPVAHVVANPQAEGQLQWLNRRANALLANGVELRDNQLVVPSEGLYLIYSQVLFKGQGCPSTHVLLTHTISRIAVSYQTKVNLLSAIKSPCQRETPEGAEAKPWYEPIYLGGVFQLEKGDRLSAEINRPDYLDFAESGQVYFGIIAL

Compound: Clc1ccc(-c2ccccc2)cc1
- outcome [1]: inactive
- outcome [2]: inactive
- outcome [3]: inactive
- outcome [4]: inactive
- outcome [5]: inactive
- outcome [6]: inactive
- outcome [7]: inactive
- outcome [8]: inactive
- outcome [9]: inactive
- outcome [10]: inactive
- outcome [11]: inactive
- outcome [12]: inactive
- outcome [13]: inactive
- outcome [14]: inactive
- outcome [15]: inactive

Compound: Nc1cc(Cl)cc(Cl)c1
- outcome [16]: inactive

Compound: CCCC=NO
- outcome [16]: inactive

Compound: C=CCN(CC=C)C(=O)C(Cl)Cl
- outcome [1]: inactive
- outcome [2]: inactive
- outcome [3]: inactive
- outcome [4]: inactive
- outcome [5]: inactive
- outcome [6]: inactive
- outcome [7]: inactive
- outcome [8]: inactive
- outcome [9]: inactive
- outcome [10]: inactive
- outcome [11]: inactive
- outcome [12]: inactive
- outcome [13]: inactive
- outcome [14]: inactive
- outcome [15]: inactive

Compound: O=c1c2ccccc2c(=O)c2c1cc(Cl)c1[nH]c3c([nH]c12)c(Cl)cc1c(=O)c2ccccc2c(=O)c13
- outcome [1]: inactive
- outcome [2]: inactive
- outcome [3]: inactive
- outcome [4]: inactive
- outcome [5]: inactive
- outcome [6]: inactive
- outcome [7]: inactive
- outcome [8]: inactive
- outcome [9]: inactive
- outcome [10]: inactive
- outcome [11]: inactive
- outcome [12]: inactive
- outcome [13]: inactive
- outcome [14]: inactive
- outcome [15]: inactive

Compound: CC(C)(Cl)Cl
- outcome [16]: inactive

Compound: CC(C)[C@@H](C(=O)O[C@@H](C#N)c1cccc(Oc2ccccc2)c1)c1ccc(Cl)cc1
- outcome [17]: inactive

Compound: CCCCOCCOCCOCc1cc2c(cc1CCC)OCO2
- AC50 [17]: 4.47 µM (active)

Compound: CC(C)(c1ccc(O)cc1)c1ccc(O)cc1
- AC50 [17]: 6.12 µM (active) and 7.43 µM (active)
- outcome [18]: inactive
- outcome [19]: inactive
- AC50 [20]: 7.41 µM (active)

Compound: O=c1c(-c2ccc(O)cc2)coc2cc(O)cc(O)c12
- outcome [17]: inactive

Compound: Cc1nc(-c2ccc3c(c2)CCN(CCC2CCC(NC(=O)/C=C/c4ccc(F)cc4)CC2)CC3)no1 (stereo not given)
- outcome [20]: inactive

Compound: COC(=O)CSc1cc(N=c2sc(=O)n3n2CCCC3)c(F)cc1Cl
- outcome [17]: inactive

Compound: N#CSCSc1nc2ccccc2s1
- AC50 [17]: 2.72 µM (active)

Compound: CCN(CC)CCOc1ccc(C(=C(Cl)c2ccccc2)c2ccccc2)cc1
- AC50 [17]: 11.4 µM (active) and 4.62 µM (active)

Compound: Cc1nn(C)c(Oc2ccccc2)c1C=NOCc1ccc(C(=O)OC(C)(C)C)cc1
- outcome [17]: inactive

Compound: CCCOc1sc(C(=O)N2CCC(c3cc(CN)ccc3F)CC2)c(C)c1Br
- outcome [18]: inactive
- AC50 [20]: 23.2 µM (active)

Compound: CN(C)c1ccc(C(=C2C=CC(=[N+](C)C)C=C2)c2ccc(N(C)C)cc2)cc1
- AC50 [20]: 20.9 µM (active)

Compound: O=C(O)Cn1c(=O)n(Cc2ccc(Br)cc2F)c(=O)c2ccc(Cl)cc21
- outcome [19]: inactive

Compound: CCCCCCCCCCCCCC[P+](CCCC)(CCCC)CCCC
- AC50 [18]: 9.76 µM (active)

Compound: COc1ccc(S(=O)(=O)N2C(=O)[C@@](c3ccccc3OC)(N3C[C@H](O)C[C@H]3C(=O)N(C)C)c3cc(Cl)ccc32)c(OC)c1
- AC50 [20]: 0.0663 µM (active)

Compound: O=C(Nc1ccc(Cl)cc1)Nc1ccc(Cl)c(Cl)c1
- outcome [18]: inactive

Compound: O=Cc1ccccc1C=O
- outcome [18]: inactive
- AC50 [19]: 17.7 µM (active)

Compound: COCCOC[C@H](CC1(C(=O)NC2CCC(C(=O)O)CC2)CCCC1)C(=O)Oc1ccc2c(c1)CCC2 (stereo not given in full)
- outcome [20]: inactive

Compound: Nc1cccc2c(N)cccc12
- AC50 [19]: 5.35 µM (active)

Compound: CCCCCCCCCCCCCCCCOS(=O)(=O)O
- AC50 [19]: 6.6 µM (active)

Compound: CCCN(CCC)C(=O)SCC
- outcome [20]: inactive

Compound: CCOc1ccc2c(c1)C(C)=CC(C)(C)N2
- AC50 [19]: 8.36 µM (active)

Compound: CCN(Cc1cccnc1)C(=O)c1cccc(Cl)c1[C@]1(C)C(=O)N(Cc2ccc(OC)cc2OC)c2ccc(Cl)cc21
- AC50 [20]: 0.0728 µM (active)

Compound: COc1cc(-c2nc(NC(=O)c3cc4cc(C)cc(C)c4n3CC(=O)O)sc2CCC2CCCCC2)c(OC)cc1Cl
- AC50 [19]: 11.4 µM (active)

Compound: CCCCCCCCCCCCc1ccccc1S(=O)(=O)O
- AC50 [19]: 5.18 µM (active)

Compound: c1ccc2[nH]c(-c3cscn3)nc2c1
- outcome [18]: inactive

Compound: N#C[C@@H]1CC(F)(F)CN1C(=O)CNC1CC2CCC(C1)N2c1ncccn1 (stereo not given in full)
- outcome [18]: inactive

Compound: CCN(CC)C(=S)SSC(=S)N(CC)CC
- outcome [18]: inactive
